Reference: ChEMBL document CHEMBL4888484, “Replenishing the malaria drug discovery pipeline: Screening and hit evaluation of the MMV Hit Generation Library 1 (HGL1) against asexual blood stage Plasmodium falciparum ,using a nano luciferase reporter read-out” (2022)
In all, about 150,000 compounds went through this assay and about 540 (0.36%) showed an effect of 50% or more. The entries come from a sample that favours strong results as a whole.

Test system: Plasmodium falciparum
Assay: Primary screen in NF54 nanoGlo assay, in single point, at 2uM, 72h; a lower Z score goes with more inhibition
Type: functional, Erythrocyte
Settings: timepoint 72 hour

Compound | % Inhibition | Z score
C[C@H]1NC(=O)N(c2cccc(C#N)c2)C1=O | -4% | 0.53
Cc1cc(N2CCOC[C@@H](O)C2)nc(Nc2cccc(O)c2)n1 | -4% | 0.39
O=S(=O)(c1cccc(F)c1F)N1CCN(Cc2nccn2C(F)F)CC1 | -4% | 0.57
CCn1cnnc1NC(=O)c1cc(C)sn1 | 1% | -0.12
Cn1nc(N2CC[C@H](NC(=O)C3CCCCC3)C2)ccc1=O | -6% | 0.81
CC(C)(C)CCCC(=O)NCCn1cnnc1C1CC1 | -7% | 1.32
Cc1ccccc1C(=O)N1C(C(=O)NC(C)c2ccccc2)COC12CCN(C(=O)CC(C)(C)C)CC2 (stereo not given) | -5% | 0.47
COc1ccc(CCc2nc(NC(=O)[C@H]3CC(=O)N(C)C3)n[nH]2)cc1OC | 15% | -2.27
O=C(N[C@@H](CN1CCCC1)c1ccccc1)N1CCC(c2ccn[nH]2)CC1 | 50% | -8.21
C[C@H](Nc1nc(N2CCCCC2)nc2ccccc12)c1ccccc1 | 40% | -5.78
O=S(=O)(CCO)c1ccc(NCc2ccc(Cl)s2)cc1 | -5% | 0.74
Cc1ccc(NCc2n[n+](CC(=O)c3ccccc3)c3n2CCCCC3)cc1 | -40% | 4.69
C[C@@H](C(=O)Nc1ncc[nH]1)c1ccc2c(c1)[nH]c1ccc(Cl)cc12 | 69% | -1.75
CC[C@H]1CN2C=NC(N3CCN(C(=O)Cc4ccccc4)CC3)=CC2=N1 | 56% | -2.27
Cc1cccc(C(=O)ON2C(=O)CCC2=O)c1 | 39% | 1.28
CN(C)C1(CC2CC2)CCN(Cc2cccc(C#N)c2)CC1 | -3% | 0.54
CCN(CCN(C)C)C(=O)c1cccc(-c2ccc3nccc(N)c3c2)c1 | 96% | -13.62
O=S(=O)(Nc1cccc2cccnc12)c1cccs1 | 55% | -5.93
Cc1c2c(=O)n(-c3nc4ccccc4s3)n(Cc3ccc(F)cc3)c2cc(=O)n1CCCN1CCOCC1 | 32% | -3.58
Cn1cc(N2C[C@@H](C(=O)NCC=Cc3cccnc3)CCC2=O)cn1 | -4% | 0.63
C[C@@H](C(=O)Nc1nnc[nH]1)c1ccc2c(c1)[nH]c1ccc(Cl)cc12 | -7% | 0.71
O=C1C[C@@H](c2ccccc2)N(Cc2ccncc2)CCCNCCN1 | -9% | 1.07

Compound | % Inhibition | Z score
O=C(c1cccc(C(=O)N2CCN(C(c3ccccc3)c3ccccc3)CC2)c1)N1CCN(C(c2ccccc2)c2ccccc2)CC1 | 54% | -11.5
O=C(NCC1(c2ccccc2Cl)CCOCC1)N1CCOCC1 | -4% | 0.54
Cc1cnccc1NCCNCc1nc(C(C)C)cs1 | 6% | -0.58
O=C(O)[C@H]1CCN(C(=O)Cn2c(COc3ccccc3)nc3ccccc32)C1 | -10% | 0.93
Cc1cc(S(=O)(=O)N(CCN(C)C)C2CCN(C)CC2)c(C)o1 | -16% | 1.43
COc1ccccc1N1CCN(C(=O)c2nnn(-c3ccccc3Cl)c2-c2cccnc2)CC1 | 50% | -6.51
FC(F)(F)c1ccnc(Nc2ccc3c(c2)OCO3)n1 | -4% | 0.56
CCOc1ccc2c(n1)CCN(C(=O)c1ccsc1)C2 | 36% | 1.41
CN(C)c1ncc(CN[C@H]2[C@H](c3ccccc3)C2(C)C)cn1 | 10% | -1.13
CCc1ncnc(N2CC[C@H](Cc3nnn[nH]3)C2)c1F | -13% | 1.77
Fc1ccc([C@@H]2CCN2CCn2cc(Cl)cn2)cc1 | 12% | -1.59
O=C(Cn1nnc2ccccc21)c1ccccc1 | -12% | 1.78
CCn1c(=O)sc2cc(NC(=O)c3ccc(C)cc3)ccc21 | 5% | -0.91
Fc1ccc(COc2cccc(CNCCN3CCOCC3)c2)cc1 | 33% | 1.13
Fc1ccccc1N1CCN(C2CCN(Cc3c[nH]c4ccccc34)CC2)CC1 | 67% | -0.71
CN1C(=O)CCC12CCN(S(=O)(=O)Cc1ccc(Cl)cc1F)CC2 | -3% | 0.59
CCCCc1ccc(-n2c(NS(=O)(=O)c3ccc(Cl)cc3)c(S(=O)(=O)c3ccc(C)cc3)c3nc4ccccc4nc32)cc1 | 4% | -0.41
Cn1cncc1CCN1CCC[C@H](NC(=O)OC(C)(C)C)C1 | -12% | 1.84
Cc1cc(N)n(-c2ccc(-c3noc(-c4cc(C(C)C)on4)n3)cc2)n1 | 15% | -3.24
CC[C@H]1CN(Cc2cccn2-c2nccs2)CCN1C | -2% | 0.41
CN(C)c1ccccc1NC(=O)Cn1ccc(=O)[nH]c1=O | -5% | 0.92
C[C@H](NC(=O)c1cncc(O)c1)c1nncn1C | -4% | 0.69

Compound | % Inhibition | Z score
Cn1c(N)c(S(=O)(=O)N2CCN(c3ccccc3Cl)CC2)c(=O)n(C)c1=O | 59% | -11.06
COc1cc(NC(=O)N2Cc3cn[nH]c3CC(C)(C)C2)c(C)c(OC)c1 | 13% | -1.52
CC(C)CC[C@@]1(C2CC2)NC(=O)N(Cc2ccc(C#N)cn2)C1=O | -14% | 2.83
CC(C)c1ccc(-c2nc(CN3CCCCC3)cc(CN3CCCCC3)c2O)cc1 | 96% | -15.06
Cc1ccc(Cc2nnc(NC(=O)Cc3ccccc3Cl)o2)c(C)c1 | -13% | 1.44
C1=Cn2nc(/C=C/c3c[nH]c4ccccc34)nc2-c2ccccc2O1 | -30% | 3.55
CCn1nccc1-c1cnc2nc(C)nn2c1 | -6% | 0.88
COc1cc2c(N3CCC([C@H](O)C(=O)NC4CC4)CC3)ccnc2cc1F | -6% | 0.61
CCOc1ccc2ccccc2c1C(=O)Nc1cc(C)nn1-c1nc2c(c(=O)[nH]1)CCC2 | 92% | -17
CCN1CCN([C@H]2CCN(c3ccnc4c(F)cc(Cl)cc34)C2)CC1 | 11% | -1.82
CCN(CC)S(=O)(=O)c1ccc2c(c1)nnn2CCNC(=O)Nc1cccc(F)c1 | 26% | -2.96
Cn1cccc1CNc1nnc([C@@H]2CCCO2)o1 | -5% | 0.81
CN1CCN(S(=O)(=O)N[C@@H](CO)c2ccc(F)cc2)CC1 | -12% | 2.47
COc1ccc2[nH]c3c(c2c1)CCN(C(=O)c1ccc(C)c(C)c1)[C@H]3COCc1ccccc1 | 0% | 0.02
CCN1C[C@H](Nc2ncccc2C#N)[C@@H](OC)C1 | -13% | 1.15
CCOC(=O)c1cnc(N2CCN(Cc3cccnc3)CC2)s1 | -2% | 0.17
Cc1cccc(C)c1OCC(=O)Nc1ccc(-c2nc3cc4ccccc4cc3[nH]2)cc1 | 49% | -5.57
CC1CCC(O)(CS(=O)(=O)Cc2nccs2)CC1 (stereo not given) | -8% | 1.13
CCCC(C)NC(=O)C(C)NC1CCN(C(C)=O)CC1CC (stereo not given) | -2% | 0.22
CC(C)CNC(=O)c1[nH]cnc1C(=O)N1CCC(Cc2ccccc2)CC1 | 31% | -3.65
O=C(Nc1cnc(-n2ccnc2)nc1)c1ccc(F)cc1 | -18% | 2.84
